This passage reports growth results from PubChem BioAssay (NCI).

Holding throughout (test): NCI-60 one-dose screen, 48 h (100 = growth as untreated, 0 = no growth, -100 = all killed)
Details in all cases: 10 µM unless noted

Assay [1] relates to HCT-15 colon.
Assay [2] deals with HT29 colon.
Assay [3] deals with SNB-75 CNS.
The test system of assay [4] is SNB-19 CNS.
For assay [5], the system named is U251 CNS.
The test system of assay [6] is PC-3 prostate.
For assay [7], the system named is SK-MEL-5 melanoma.
Assay [8] relates to UACC-62 melanoma.
Assay [9] concerns LOX IMVI melanoma.
Assay [10] concerns SK-MEL-28 melanoma.
Assay [11] deals with SK-MEL-2 melanoma.
For assay [12], the system named is EKVX NSCLC.
In assay [13] the test system is SN12C renal.
For assay [14], the system named is UO-31 renal.
The subject of assay [15] is TK-10 renal.
Assay [16] has as its system ACHN renal.
Assay [17] relates to CAKI-1 renal.
For assay [18], the system named is A498 renal.
Assay [19] relates to CCRF-CEM leukemia.
Assay [20] relates to MOLT-4 leukemia.

Molecules are shown by their SMILES. This is part of a sample that, as a whole, favours compounds with a hit. Of some 83,000 tested, about 20% had one in any assay.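 Method: cells in 96-well plates; compound added at one concentration; 48 h incubation; percent growth measured; values under 10 scored active.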 A number with no mark means an inactive call. Activity calls are given as the source filed them.

With `O=S(=O)(Nc1cc(Sc2nc3ccccc3s2)c(O)c2ccccc12)c1ccc2ccccc2c1`, the growth was 97.5% in assay [1]; 115% in assay [2]; 88.2% in assay [3]; 106% in assay [4]; 86.6% in [5]; 77.3% in [6]. Moreover, the growth in [7] is 74.5%; in assay [8], 99.1%; in assay [9], 60.1%; in assay [10], 116%; in assay [11] it was 95.8%; in assay [12], 101%. Further, the growth is 90.6% in assay [13]; 70.2% in assay [14]; 123% in [15]; 97.6% in [16]; 101% in assay [17]; 96.9% in [18]. Moreover, the growth is 67.7% in [19] and 59.1% in [20].
Take `CNC(=O)NCC1OC(n2cnc3c(NC(=O)Nc4ccccc4)ncnc32)C2OC(=O)CC12` (stereo not given): the growth in assay [1] is 92.2%; in [2], 110%; in assay [3], 96.7%; in [4] it was 103%; in [5] it was 96.2%; in assay [6], 99.8%. For the same compound, the growth in [7] was 110%; in assay [8], 99.2%; in assay [9], 62.7%; in assay [10] it was 107%; in assay [11], 70%; in assay [12], 102%. The growth in [13] was 113%; in [14], 64.2%; in assay [15], 99.3%; in [16] it was 94.9%; in [17] it was 100%; in assay [18], 93.7%. For the same compound, the growth is 94.1% in [19] and 69.7% in [20].
Turning to `O=C1NC(=O)C(c2coc3cc(Br)ccc23)=C1c1c[nH]c2ccccc12`, the growth in assay [1] was 25%; in [2] it was 20.6%; in assay [3] it was -2.44% (active); in assay [4], 58%; in [5] it was 29.6%; in assay [6], 67.2%. The growth in assay [7] is 80.7%; in [8] it was 35.6%; in assay [9] it was 44%; in assay [10], 71.5%; in assay [11], 34.1%; in assay [12], 54%. Moreover, the growth in [13] is 55%; in assay [14], 58%; in assay [15], 80.8%; in [16] it was 71.3%; in assay [17] it was 39.2%; in assay [18], 5.34% (active). For the same compound, the growth is 29.1% in [19] and 26% in assay [20].
As to `CC(=O)Nc1sc2c(c1-c1nc3ccccc3s1)CNC2`, the growth is 11.3% in assay [1]; 15.7% in assay [2]; 29.5% in [3]; 26.8% in [4]; 27.3% in assay [5]; 21.7% in assay [6]. The growth is 17.4% in assay [7]; 20.1% in assay [8]; 3.64% (active) in [9]; 34.2% in [10]; 23.2% in assay [11]; 30.6% in assay [12]. Further, the growth in assay [13] is 27.9%; in [14], 6.46% (active); in [15], 29%; in assay [16] it was 9.91% (active); in assay [17] it was 23.8%; in [18], 36.6%. The growth in assay [19] was 22.6%; in assay [20], 10.4%.
On to `COc1ccc(/C=C/C(c2cc(OC)c(OC)c(OC)c2)n2cncn2)cc1O` (stereo not given), for which the growth was 16.5% in assay [1]; 41% in assay [2]; 41% in assay [3]; 34.2% in [4]; 20.7% in assay [5]; 23.5% in assay [6]. The growth in [7] was 23.9%; in assay [8] it was 37.5%; in assay [9] it was 50.9%; in [10] it was 59.1%; in [11], 18.2%; in assay [12], 59.4%. The growth in [13] was 49.6%; in assay [14] it was 54.2%; in assay [15] it was 41.2%; in [16], 63.1%; in [17] it was 34.5%; in assay [18], 19.8%. Also, the growth is 6.31% (active) in [19] and 21.8% in [20].
For `COc1ccc(N=C2NN=C(c3c[nH]c4ccccc34)CS2)cc1OC`, the growth is 43.3% in assay [1]; 25.3% in assay [2]; 42.2% in assay [3]; 51.8% in [4]; 44.8% in assay [5]; -41.3% (active) in assay [6]. The growth is 51.9% in assay [7]; 35.6% in assay [8]; 45.1% in assay [9]; 63.7% in assay [10]; 19.1% in assay [11]; 63.3% in [12]. In addition, the growth in assay [13] is 70.7%; in assay [14] it was 35.9%; in assay [15] it was 96%; in assay [16], 62.8%; in assay [17], 63.8%; in [18], 62.5%. Also, the growth in [19] is 39.5%; in assay [20], 39.9%.
Regarding `O=C(NC1CCC(Br)CC1)C1CCCC(S(=O)(=O)NC2CCCCC2)C1` (stereo not given), the growth in assay [1] is 18.8% [25 µM]; in assay [2], 28.7% [25 µM]; in assay [3], 27.4% [25 µM]; in [4] it was 26.8% [25 µM]; in [5], 18.5% [25 µM]; in assay [6], 4.26% [25 µM] (active). In addition, the growth in assay [7] was -68% [25 µM] (active); in [8] it was 9.41% [25 µM] (active); in assay [9], 15.8% [25 µM]; in assay [10], 24.7% [25 µM]; in assay [11] it was 17.9% [25 µM]; in assay [12], -19.3% [25 µM] (active). Besides, the growth in assay [13] is 22.2% [25 µM]; in assay [14] it was 8.5% [25 µM] (active); in assay [15] it was 18.4% [25 µM]; in assay [16] it was 15.9% [25 µM]; in assay [17] it was 13.5% [25 µM]; in assay [18], -5.7% [25 µM] (active). The growth is 18.3% [25 µM] in assay [19] and 7.81% [25 µM] (active) in [20].
`CCn1cc(Cc2cc(C(=O)Nc3cc4cc(OC)c(OC)cc4c(C)n3)ccc2Cl)cn1`: the growth in assay [1] was 19.3%; in assay [2], 2.56% (active); in assay [3] it was 36%; in [4], 44.7%; in assay [5] it was 48.3%; in [6], 29.2%. For the same compound, the growth in assay [7] is 13.3%; in assay [8], 43.8%; in [9] it was 5.28% (active); in [10], 35%; in assay [11] it was 42%; in [12], 47.2%. The growth is 50.2% in assay [13]; 35% in [14]; 73.7% in assay [15]; 15.7% in assay [16]; 47.8% in [17]; 44.4% in [18]. Moreover, the growth in [19] is 22.4%; in assay [20] it was 42.6%.
